The assay deals with Protein RecA (Mycobacterium tuberculosis (strain ATCC 25618 / H37Rv)) (UniProt P9WHJ3). The assay is described as follows: RecA inhibition, Mycobacterium tuberculosis, GFP plate reader MOA with DTT, confirmatory (AID 493233).

This is an account of results in PubChem BioAssay AID493233 (Broad Institute, 2011).

Structures are written as SMILES. Entries with a potency or affinity are not part of this list. The source made the active and inactive calls. The rule behind the calls is not given here.

Protein RecA (Mycobacterium tuberculosis (strain ATCC 25618 / H37Rv)), sequence (P9WHJ3 whole entry, looked up): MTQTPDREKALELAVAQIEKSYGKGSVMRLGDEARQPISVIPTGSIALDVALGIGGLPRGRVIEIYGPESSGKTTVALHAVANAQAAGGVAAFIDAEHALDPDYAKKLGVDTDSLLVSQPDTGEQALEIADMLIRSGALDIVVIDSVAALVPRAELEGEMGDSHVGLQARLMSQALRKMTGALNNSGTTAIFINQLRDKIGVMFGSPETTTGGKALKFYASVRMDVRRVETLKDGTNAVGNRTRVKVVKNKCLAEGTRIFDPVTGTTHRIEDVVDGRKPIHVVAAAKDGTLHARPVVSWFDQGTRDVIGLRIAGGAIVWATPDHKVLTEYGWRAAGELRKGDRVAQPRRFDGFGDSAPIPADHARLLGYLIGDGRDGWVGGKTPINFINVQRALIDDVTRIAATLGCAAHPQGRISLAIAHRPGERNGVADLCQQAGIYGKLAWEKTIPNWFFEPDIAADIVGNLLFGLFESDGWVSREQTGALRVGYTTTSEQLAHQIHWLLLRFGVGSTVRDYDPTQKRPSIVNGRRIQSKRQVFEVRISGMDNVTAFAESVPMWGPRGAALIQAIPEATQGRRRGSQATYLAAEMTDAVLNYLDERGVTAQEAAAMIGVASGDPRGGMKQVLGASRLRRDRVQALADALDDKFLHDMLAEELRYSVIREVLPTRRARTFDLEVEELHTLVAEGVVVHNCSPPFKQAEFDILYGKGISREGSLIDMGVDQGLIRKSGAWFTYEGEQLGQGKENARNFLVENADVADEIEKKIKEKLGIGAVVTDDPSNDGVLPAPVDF

With `C/C(=N\NC(=O)c1ccncc1)c1cc2ccccc2oc1=O`, the call was inactive.
For the compound `Nc1cn(-c2ccccc2)nc1-c1ccc(F)cc1`, the compound was called inactive.
